Shown are actives, neighbours in structure and some others; about 13% of the full set was active somewhere.
USP28 inh – inhibitors of human USP28 deubiquitinase | 47,000 tested, 3% active | AID 1645857, 2021 | Ubiquitin carboxyl-terminal hydrolase 28 (Homo sapiens), Q96RU2 | purified USP28, Ub-rhodamine cleavage fluorescence, 30 min | inhibition, % at 25 µM
USP17 inh – inhibitors of human USP17 deubiquitinase; purified USP17, Ub-rhodamine cleavage fluorescence, 3 h; inhibition, % at 50 µM; 47,000 tested, 6.5% active
USP30 inh – inhibitors of human USP30 deubiquitinase | AID 1645860, 2021 | purified USP30, Ub-rhodamine cleavage fluorescence | Ubiquitin carboxyl-terminal hydrolase 30 (Homo sapiens), Q70CQ3 | inhibition, % at 25 µM | 47,000 tested, 5.3% active
USP8 block – inhibitors of human USP8 deubiquitinase; Ubiquitin carboxyl-terminal hydrolase 8 (Homo sapiens), P40818; purified USP8, Ub-rhodamine cleavage fluorescence, 30 min; inhibition, % at 20 µM; 47,000 tested, 4.2% active; AID 1645853, 2021
Active calls of the source: *; . = no result shown. Cut-off read from the data, not from the text of the source: active = inhibition above about 30%; inactive = the rest.

SMILES | USP28 inh | USP17 inh | USP30 inh | USP8 block
Cc1cc(C)nc(C2CCN(C(=O)c3cc(C)nc4onc(C)c34)C2)n1 (stereo unspecified) | 0 | -1 | -11 | 5
O=C(CCCn1c(=O)c2sccc2n(Cc2ccc(F)cc2)c1=O)NCc1ccco1 | 6 | 29 | 23 | 33*
CN(C)c1nc2cc(C(=O)N3CCCC3)sc2n1-c1ccccc1 | 4 | 12 | 5 | 57*
COc1ccc(C(=O)N2CCN(c3nc(C)cc(N(C)C)n3)CC2)cc1OC | 0 | 5 | 0 | 9
CCN(c1ccccc1)S(=O)(=O)N1CCCC(C(=O)NCc2ccccc2OC)C1 (stereo unspecified) | 13 | 12 | 24 | 9
CCc1ccc(NC(=O)Cc2nnc(-c3ccc4ncccc4c3)o2)cc1 | 21 | 63* | 43* | 51*
CC(C)CCN1C(=O)C2C(C(=O)Nc3ccc(Oc4ccccc4)cc3)C3C=CC2(O3)C1C(=O)NC1CCCCC1 (stereo unspecified) | 18 | . | 63* | 31*
CN1CCC2(CC1)CN(S(=O)(=O)c1ccccc1)c1ccccc12 | . | -2 | . | 0
CC1OC2CC(O)C1(O)C1=C2C(O)=C(C(N)=O)C(=N)C1=O (stereo unspecified) | 60* | 62* | -23 | 39*
Cc1cc(O)c(Oc2cc(C)cc(O)c2O)c(O)c1 | 47* | 47* | 31* | 0
CC1CCC(NC(=O)c2cc3ccccc3o2)CC1 (stereo unspecified) | 15 | . | 9 | 20
O=C(C1CCCN(S(=O)(=O)N2CCCCC2)C1)N1CCN(Cc2ccc3c(c2)OCO3)CC1 (stereo unspecified) | 0 | -8 | 0 | 7
Cc1sc(NC(=O)CNc2ccccc2)nc1-c1ccc2c(c1)CCN2C(=O)C(C)C | 5 | 51* | -13 | -4
O=C(CN1CCC(Nc2nc3c(c(=O)[nH]2)CCCC3)CC1)N1CCCc2ccccc21 | 16 | 10 | 13 | 8
N#Cc1ccc(-c2ccccc2)nc1Sc1ccc(Br)cc1 | 7 | 9 | 18 | 0
O=C(Cc1c[nH]c2ccccc12)Nc1nc2ccccc2s1 | 64* | 5 | -8 | 7
CCN1CCCC1CN(Cc1cc2cc(C)cc(C)c2[nH]c1=O)C(=O)Nc1ccc(F)cc1 (stereo unspecified) | -11 | . | -30 | -4
Cc1nc(NCc2ccccc2F)ncc1C(=O)NCc1ccccc1 | 4 | 46* | 24 | 16
CCOc1ccc(-c2cc3c(=O)n(CC(=O)Nc4ccccc4OC)ccn3n2)cc1 | -1 | 2 | 6 | -2
CC(NC(=O)COc1ccccc1)c1nc(-c2ccc(Cl)cc2)no1 (stereo unspecified) | 6 | 13 | 2 | 6
CCn1c(=O)c(CCC(=O)NCc2ccccc2F)nc2c(C)nn(-c3ccccc3)c21 | -10 | -19 | -31 | -14
COc1ccc(C(=O)Nc2ccc3c(c2)C(=O)N(C)c2ccccc2O3)cc1 | 71* | 6 | 4 | 8
COCCCNC(=O)c1ccc(Cn2c(=O)c3ccccc3n(CC(=O)N3CCN(c4ccccc4)CC3)c2=O)cc1 | -12 | -3 | -21 | 0
Cc1ccc(C2N3CC4(C)CN2CC(c2ccccc2)(C3)C4=O)cc1 (stereo unspecified) | 11 | 19 | 34* | 5
CC1=C(c2ccccc2)S(=O)(=O)N=C1N1CCCN(C(=O)c2ccc(C#N)cc2)CC1 | -2 | -6 | 2 | -1
SMILES | USP28 inh | USP17 inh | USP30 inh | USP8 block
CCCc1nc(SCC(=O)Nc2ccccc2)c2c(=O)n(C)c(=O)n(C)c2n1 | 12 | 24 | 31* | 18
Cc1nc(N2CCN(C)CC2)cc(N2CCN(C(=O)Nc3ccccc3Cl)CC2)n1 | 4 | -3 | 8 | -9
Cc1cccc(NC(=O)CCc2nc(-c3cccnc3)no2)c1 | -18 | -8 | -13 | -6
Cc1nc(C2CCNCC2)nc2c1CC(=O)N2CCc1ccccc1 | 11 | 4 | 27 | 1
CC(=O)N1CCc2cc(S(=O)(=O)NCc3ccc(C)cc3)ccc21 | -2 | 57* | 0 | 2
CCOc1ccc(S(=O)(=O)[C@H]2CS(=O)(=O)C[C@@H]2NCC(C)C)cc1 | -13 | -7 | -6 | 5
O=C(CSc1nnc(-c2cccc(Cl)c2)o1)N1CCCc2ccccc21 | 23 | 23 | 32* | 20
CCCS(=O)(=O)Nc1ccc(-c2ccc3nnc(C)n3n2)cc1 | -32 | 0 | -4 | 1
CC(=O)N1CCc2cc(S(=O)(=O)NCC3COc4ccccc4O3)ccc21 (stereo unspecified) | 9 | 38* | 8 | -39
COc1ccc(NS(=O)(=O)c2ccc3c(c2)NC(=O)CO3)cc1OC | 0 | 0 | 5 | 1
